In the library only some 5.9% were active in any assay of this set; here they are far more common.
KB-V1 MDR tox: qHTS assay for MDR1-selective chemotherapeutics: Primary screen using the drug-selected MDR subline cells KB-V1; AID 1347076, 2019; Potency, µM (top dose mostly 46.1 µM), usual class: cytotoxic; actives 3.4% (n = 400,000); KB-V1 MDR cells viability, CellTiter-Glo, 72 h; also: % is scaled to controls: 0 for no effect and ±100 for the full control effect; nearly all actives have a fitted effect of over 60% in size
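Cytotoxicity toward P-gp-expressing KB-V1 cells was determined as loss of CellTiter-Glo luminescence after 72 h at 37 degrees C. Compounds were tested in quantitative HTS format across a concentration range, with curves fitted to normalized data.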
HepG2 tox: qHTS for Inhibitors of TGF-b: Cytotox Counterscreen; HepG2 CAGA-GFP viability, ATP luminescence, 18 h; Potency, µM (highest dose often 46.1 µM), for the others: top-dose activity change, negative = cytotoxicity, actives largely listed as cytotoxic; actives 0.76% (n = 410,000); AID 588856, 2011
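CellTiter-Glo luminescence gave cytotoxicity after 18 hours at 37 degrees C. The cells were HepG2 CAGA-GFP in 1% FBS DMEM, stimulated with 500 pg/mL TGF-beta after compound addition. %Activity was normalised to no-cell wells (complete cell-killing) and DMSO (no toxicity), and curves were fitted and classified.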
KB-3-1 cytotox: qHTS assay for MDR1-selective chemotherapeutics: Primary screen using the parental adenocarcinoma cell KB-3-1; KB-3-1 viability, CellTiter-Glo ATP luminescence, 72 h; actives 1.4% (n = 400,000); Potency, µM (titrated, usually from 46.1 µM), actives largely listed as cytotoxic; also: % is scaled to controls: 0 for no effect and ±100 for the full control effect; nearly all actives have a fitted effect of over 60% in size
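Multi-concentration cytotoxicity screen in KB-3-1 cells grown in DMEM lacking phenol red with 10% FBS. After 72 h at 37 °C with compound, ATP-dependent luminescence was recorded.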
ATXN2 expr inh: Primary qHTS for Inhibitors of ATXN expression; Potency, µM (titrated, usually from 57 µM), for inactives: at the highest dose activity change, negative = inhibition, most hits filed as inhibitors; HEK-293 ATXN2-luciferase reporter, luminescence, 24 h; actives 0.72% (n = 360,000); also: % is scaled to controls: 0 for no effect and ±100 for the full control effect; nearly all actives have a fitted effect of over 55% in size
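qHTS (up to 57 uM final) was run with 24 h compound exposure of reporter cells at 37 °C. Each well was multiplexed: SteadyGlo luminescence measured ATXN2-luciferase expression after a fluorogenic Gly-Phe-AFC viability readout (25 uM final).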
TGFb SMAD3 inh: qHTS for Inhibitors of TGF-b; HepG2 CAGA-GFP TGF-b/SMAD3 reporter, GFP fluorescence, 18 h; TGF-beta stimulated, 500 pg/mL final; Potency, µM (series often up to 46.1 µM), inactives show at the top dose activity, negative = inhibition, most hits filed as inhibitors; actives 1.2% (n = 410,000); AID 588855, 2011; also: % is scaled to controls: 0 for no effect and ±100 for the full control effect; nearly all actives have a fitted effect of over 65% in size
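TGF-beta reporter screen: HEPG2 CAGA-GFP, 1% FBS, 500 pg/mL TGF-beta final, 18 h; per-cell GFP summed per well; curves fitted and categorized by class.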
ATXN viability: Viability Counterscreen for Primary qHTS for Inhibitors of ATXN expression | S2 cells (HEK-293 line with an ATXN2-luciferase reporter) viability, CellTiter-Fluor protease fluorescence, 24 h | Potency, µM (doses to about 56.7 µM), hits mostly cytotoxic | actives 0.49% (n = 400,000) | AID 651635, 2014; also: nearly all actives have a fitted effect of over 40% in size
The depositor's hits bear a star; i = inactive; ? = inconclusive; . = not tested or not shown. Calls follow the shape of the dose curve; as a rule, active = well fitted curve in the direction sought with a large enough effect; inconclusive = small, poorly fitted or top-dose-only effect, or another doubt; inactive = no such curve, though single readings can be large; an effect the other way counts as inactive or inconclusive. Potency is read from the fitted curve at half-maximal effect.

SMILES | KB-V1 MDR tox | HepG2 tox | KB-3-1 cytotox | ATXN2 expr inh | TGFb SMAD3 inh | ATXN viability
CC(=O)C1=C(C)NC(SCc2cccc([N+](=O)[O-])c2)=C(C#N)C1c1ccco1 (stereo not given) | 10µM* | -29% | i | 1% | -11% | i
CCn1nc(C)cc1C(=O)N1CCC2(CC1)c1ccccc1[C@@H](NC(=O)c1cccnc1)[C@@H]2O | . | . | . | . | . | i
COc1ccc(-c2csc(Cc3nnc(N4CCOCC4)n3-c3ccccc3)n2)cc1OC | i | -23% | i | -1% | -28% | i
COc1ccc(OCC(O)Cn2c(NCCO)nc3c2c(=O)n(C)c(=O)n3C)cc1 (stereo not given) | . | -7% | . | . | -7% | .
Cc1ccnc(NC(=O)c2cc3ccccc3o2)c1 | ? | -44% | ? | ? | 0% | i
CCCCc1nc2n[nH]c(N)c2c2c1CCC2 | 0.65µM* | -3% | ? | -6% | 15% | i
Cc1ccc(C)c(S(=O)(=O)C(C#N)c2nc3ccccc3nc2N2CCOCC2)c1 (stereo not given) | 12µM* | -15% | ? | -12% | 0% | i
O=C(Nc1ccc2ccccc2c1)Nc1nnc(C2CCCCC2)s1 | ? | . | i | . | . | .
N=c1n(Cc2ccccc2)c2ccccc2n1CC(O)COc1ccccc1 (stereo not given) | 21µM* | -94% | 21µM* | ? | ? | ?
Cc1ccc(N=Cc2nc(/C=C/c3cccc([N+](=O)[O-])c3)oc2O)cc1 | 16µM* | 8% | i | ? | -1% | .
COc1cc(NC(=O)Cn2ccn(-c3cc(C)cc(C)c3)c(=O)c2=O)cc(OC)c1 | i | -13% | i | 3% | -2% | i
Clc1cccc(CNc2ncnc3nc[nH]c23)c1 | i | -7% | i | . | -1% | .
Cc1ccc(C2CC(=O)n3nc(-c4cccc(C)c4)nc3S2)cc1 (stereo not given) | ? | 0% | i | -11% | 28% | i
COC(=O)c1ccc(OC)c(CSc2nnc(COc3ccccc3)o2)c1 | 21µM* | -3% | i | -13% | 15% | i
CC12CCC(=O)N1C(C(=O)N1CCN(c3ccc([N+](=O)[O-])cc3)CC1)CS2 (stereo not given) | 18µM* | -4% | i | 7% | 0% | ?
O=C(Nc1ccccc1-c1nnc(SCc2ccc(Cl)cc2)o1)c1ccccc1 | ? | 0% | i | -2% | -13% | i
Cc1ccc(-c2cc(C(=O)NCc3ccccn3)c3ccccc3n2)cc1 | i | -35% | i | 36% | 0% | i
Cc1c(C(=O)N(Cc2ccc(Cl)cc2)CC2CCCO2)oc2ccc(F)cc12 (stereo not given) | . | -36% | . | . | 0% | .
Cn1c(Cc2ccccc2)nnc1SCC(=O)c1ccc(Br)s1 | 13µM* | -7% | ? | -9% | 2% | i
COc1ccc2c(c1)c1c(c(=O)n(Cc3ccccc3)c(=O)n1Cc1cc(C)ccc1C)n2C | i | -7% | i | 14% | 12% | i
CC1CCN(C(=O)C(NS(=O)(=O)c2cccc3nsnc23)C(C)C)CC1 (stereo not given) | i | 4% | i | 4% | 7% | i
COC(=O)[C@@]1(Cc2ccc(OC)cc2)[C@H]2c3cc(C(=O)N4CCCC4)n(Cc4ccsc4Br)c3C[C@H]2CN1C(=O)c1ccccc1 | ? | . | 18µM* | -35% | . | ?
Cn1nc(NC(=O)C(F)(F)F)c2ncc(-c3ccccc3)nc21 | 18µM* | 15% | i | . | -2% | i
Cc1cccc(C(=O)Nc2sc3c(c2C(=O)Nc2ccccc2)CCC3)c1 | i | -2% | i | 0% | 1% | ?
CCCC1=C(C(=O)OCC)C(c2ccc(OC)c(CSc3ccccn3)c2)C(C#N)=C(N)O1 (stereo not given) | 21µM* | 4% | i | 2% | 9% | i
SMILES | KB-V1 MDR tox | HepG2 tox | KB-3-1 cytotox | ATXN2 expr inh | TGFb SMAD3 inh | ATXN viability
COC(=O)N/N=C\c1ccc(-c2cc(Cl)c(Cl)cc2Cl)o1 | i | -32% | i | ? | 7% | ?
NC[C@H]1O[C@H](O[C@H]2[C@@H](O)[C@@H](O[C@H]3O[C@H](CO)[C@@H](O)[C@H](N)[C@@H]3O)[C@H](N)C[C@@H]2N)[C@H](N)C[C@H]1O | . | . | . | -11% | . | .
CC1(C)S[C@@H]2C(C(=O)O)NC(=O)N2C1C(=O)O (stereo not given in full) | i | 13% | i | . | -4% | .
c1cncc(OC2CCN(Cc3ccc4c(c3)CN(Cc3ccc5c(c3)OCCO5)CCO4)CC2)c1 | . | . | . | . | . | i
COC(=O)C(=Cc1ccccc1[N+](=O)[O-])C(=O)OC | i | -41% | i | . | ? | 16µM*
O=C(CCn1c(=O)oc2ccccc21)N1CCN(c2ccccc2F)CC1 | 23µM* | -17% | i | 6% | 11% | i
O=C(Nc1cccc(/C=C/c2ccccn2)c1)c1ccc(-n2cncn2)c([N+](=O)[O-])c1 | ? | -21% | ? | ? | ? | 18µM*
C(=C\c1ccnc2ccccc12)/c1ccc(N2CCNCC2)cc1 | ? | -49% | ? | . | ? | .
CN1[C@@H]2CC[C@H]1CC(NC(=O)n1c(=O)[nH]c3ccccc31)C2 (stereo not given in full) | . | . | . | -15% | . | ?
CCn1c(=O)cc(SCC(=O)N2CCN(c3ccccc3OC)CC2)c2ccccc21 | 8.2µM* | -24% | i | 25% | 14% | i
S=C(NCCCN1CCOCC1)N1CCN(c2nc(-c3ccc(Cl)cc3)cs2)CC1 | i | 11µM* | ? | 3.2µM* | 13µM* | .
Cc1cccc(NC(=O)CSc2nc3ccccc3nc2N2CC(C)OC(C)C2)c1 (stereo not given) | i | 8% | ? | -11% | ? | ?
CC(C)c1ccc(NC(=O)CCc2ccccc2)cc1 | 7.3µM* | -7% | ? | 27% | 13% | i
CCN(CC)S(=O)(=O)c1ccc(-c2nnc(SCC(=O)N3c4ccccc4CC3C)n2CC)cc1 (stereo not given) | 21µM* | 4% | i | -18% | ? | i
COc1ccc(N(Cc2ccccc2)C(=O)c2nc(SC)ncc2Cl)cc1 | ? | -30% | ? | ? | 13µM* | i
C/C(=N\NC(=O)c1ccccc1C)c1ccc(NC(=O)c2cccs2)cc1 | 5.8µM* | 8% | i | 4% | -8% | ?
Cc1ccc(NC(=O)CSc2nc3ccccc3c3nc(CCn4cncc4C)nn23)c(C)c1 | ? | 0% | i | -13% | ? | ?
O=C(Nc1cnc(N2CCN(c3ccccc3)CC2)c(C(=O)O)c1)c1cccs1 | ? | 4% | i | 5% | -3% | i

Screening data: PubChem, National Center for Advancing Translational Sciences (NCATS)
